In the supplement of paper PMC11732987, “Enantioselective OTUD7B fragment discovery through chemoproteomics screening and high-throughput optimisation” (Communications Chemistry, 2025):

Experiments:
Assay in all cases: log2 ratio of Biotin-Ahx-Ub-VS probe labelling (fragment/DMSO); higher = less target engagement (more negative = stronger competition), active = hit call of the paper (q ≤ 0.05, log2 ratio ≤ -1)
Settings in all cases: compound concentration: 200 uM; treatment time: 3 h
USP34 = USP34 (UniProt Q70CQ2)
How it was run: (§1)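 Each value is an average log2 ratio of fragment to vehicle, tested by unpaired t-test. The underlying Spectronaut label-free quantities were global-median-normalised, and only proteins with ≥2 unique peptides were included. Triplicate HEK293T lysate samples (495 µg) were exposed to fragment at 200 µM or vehicle for 3 h, then to Biotin-Ahx-Ub-VS at 0.5 µM final for 1 h, before NeutrAvidin enrichment of labelled DUBs, LysC and trypsin digestion, and diaPASEF LC-MS/MS.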

USP36 = molecular target: T1, USP36 (UniProt Q9P275)
T1 sequence (whole entry): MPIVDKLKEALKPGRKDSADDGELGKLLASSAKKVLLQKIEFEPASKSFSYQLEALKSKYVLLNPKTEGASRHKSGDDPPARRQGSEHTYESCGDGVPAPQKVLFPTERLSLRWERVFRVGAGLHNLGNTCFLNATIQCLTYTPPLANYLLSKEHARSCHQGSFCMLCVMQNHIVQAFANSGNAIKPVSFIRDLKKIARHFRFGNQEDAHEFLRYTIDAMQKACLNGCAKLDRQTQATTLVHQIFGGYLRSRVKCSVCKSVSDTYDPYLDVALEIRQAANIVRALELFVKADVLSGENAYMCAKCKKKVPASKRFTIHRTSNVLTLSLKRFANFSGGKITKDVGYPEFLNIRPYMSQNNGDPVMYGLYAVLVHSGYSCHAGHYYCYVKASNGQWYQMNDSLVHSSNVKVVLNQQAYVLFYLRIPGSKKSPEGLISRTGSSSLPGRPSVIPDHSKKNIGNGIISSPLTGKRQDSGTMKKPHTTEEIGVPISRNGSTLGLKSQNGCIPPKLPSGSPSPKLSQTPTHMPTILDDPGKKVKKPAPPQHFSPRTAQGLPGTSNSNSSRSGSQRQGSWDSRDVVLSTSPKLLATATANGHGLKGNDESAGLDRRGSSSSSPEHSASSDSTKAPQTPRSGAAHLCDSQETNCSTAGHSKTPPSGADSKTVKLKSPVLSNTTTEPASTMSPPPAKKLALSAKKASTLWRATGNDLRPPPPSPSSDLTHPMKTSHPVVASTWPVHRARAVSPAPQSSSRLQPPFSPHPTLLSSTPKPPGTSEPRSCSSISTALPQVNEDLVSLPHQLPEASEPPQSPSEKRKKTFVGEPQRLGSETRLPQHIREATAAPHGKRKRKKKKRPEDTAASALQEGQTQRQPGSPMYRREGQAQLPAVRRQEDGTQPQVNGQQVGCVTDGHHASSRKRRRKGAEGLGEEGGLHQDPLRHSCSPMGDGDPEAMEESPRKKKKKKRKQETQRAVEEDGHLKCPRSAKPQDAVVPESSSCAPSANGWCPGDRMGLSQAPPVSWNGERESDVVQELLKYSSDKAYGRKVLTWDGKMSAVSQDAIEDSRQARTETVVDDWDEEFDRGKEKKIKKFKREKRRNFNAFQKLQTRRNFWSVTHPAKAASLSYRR
How it was run: as §1

USP38 = molecular target: T2, USP38 (UniProt Q8NB14)
T2 sequence (whole entry): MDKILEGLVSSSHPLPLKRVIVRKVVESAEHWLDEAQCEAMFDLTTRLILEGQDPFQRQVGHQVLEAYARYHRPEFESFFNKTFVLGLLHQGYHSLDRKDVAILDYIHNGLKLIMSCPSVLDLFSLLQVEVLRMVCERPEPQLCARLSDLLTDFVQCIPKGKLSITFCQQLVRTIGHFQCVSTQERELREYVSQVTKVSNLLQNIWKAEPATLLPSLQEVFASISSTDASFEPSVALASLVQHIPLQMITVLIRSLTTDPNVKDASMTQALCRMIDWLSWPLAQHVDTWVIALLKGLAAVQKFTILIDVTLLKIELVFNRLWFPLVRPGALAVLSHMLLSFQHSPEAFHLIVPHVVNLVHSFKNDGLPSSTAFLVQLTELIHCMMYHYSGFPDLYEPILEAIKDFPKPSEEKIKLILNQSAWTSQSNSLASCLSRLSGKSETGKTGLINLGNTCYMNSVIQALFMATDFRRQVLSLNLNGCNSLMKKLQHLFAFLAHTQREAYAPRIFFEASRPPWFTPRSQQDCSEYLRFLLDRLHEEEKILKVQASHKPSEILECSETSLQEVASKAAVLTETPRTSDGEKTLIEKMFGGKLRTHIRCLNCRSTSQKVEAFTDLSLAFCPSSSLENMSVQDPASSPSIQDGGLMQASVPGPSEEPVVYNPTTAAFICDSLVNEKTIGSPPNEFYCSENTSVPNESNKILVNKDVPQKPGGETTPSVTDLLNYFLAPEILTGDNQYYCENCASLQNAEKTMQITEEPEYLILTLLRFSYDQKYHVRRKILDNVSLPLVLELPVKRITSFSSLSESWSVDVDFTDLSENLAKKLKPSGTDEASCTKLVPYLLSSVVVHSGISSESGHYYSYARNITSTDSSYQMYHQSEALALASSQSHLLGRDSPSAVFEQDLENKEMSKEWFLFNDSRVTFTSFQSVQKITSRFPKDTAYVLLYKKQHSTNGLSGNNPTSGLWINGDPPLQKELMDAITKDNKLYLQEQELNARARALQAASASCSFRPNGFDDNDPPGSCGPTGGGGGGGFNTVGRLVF
How it was run: as §1

USP39 = molecular target: T3, USP39 (UniProt Q53GS9)
T3 sequence (whole entry): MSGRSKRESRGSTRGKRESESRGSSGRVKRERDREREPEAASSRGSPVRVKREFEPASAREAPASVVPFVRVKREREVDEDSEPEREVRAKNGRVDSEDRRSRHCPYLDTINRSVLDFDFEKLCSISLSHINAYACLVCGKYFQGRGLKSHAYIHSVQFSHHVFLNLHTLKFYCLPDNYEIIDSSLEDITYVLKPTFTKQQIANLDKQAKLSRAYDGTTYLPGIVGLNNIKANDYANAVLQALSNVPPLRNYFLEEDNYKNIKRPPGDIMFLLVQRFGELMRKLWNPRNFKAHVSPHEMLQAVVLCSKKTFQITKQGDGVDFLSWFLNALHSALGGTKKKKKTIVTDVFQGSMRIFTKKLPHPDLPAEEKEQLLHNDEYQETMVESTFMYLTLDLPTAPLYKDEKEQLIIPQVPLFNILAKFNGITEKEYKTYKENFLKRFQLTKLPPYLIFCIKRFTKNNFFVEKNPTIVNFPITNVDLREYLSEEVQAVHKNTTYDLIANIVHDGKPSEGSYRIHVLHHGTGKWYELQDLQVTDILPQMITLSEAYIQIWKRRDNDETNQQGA
How it was run: as §1

USP4 = molecular target: T4, USP4 (UniProt Q13107)
T4 sequence (whole entry): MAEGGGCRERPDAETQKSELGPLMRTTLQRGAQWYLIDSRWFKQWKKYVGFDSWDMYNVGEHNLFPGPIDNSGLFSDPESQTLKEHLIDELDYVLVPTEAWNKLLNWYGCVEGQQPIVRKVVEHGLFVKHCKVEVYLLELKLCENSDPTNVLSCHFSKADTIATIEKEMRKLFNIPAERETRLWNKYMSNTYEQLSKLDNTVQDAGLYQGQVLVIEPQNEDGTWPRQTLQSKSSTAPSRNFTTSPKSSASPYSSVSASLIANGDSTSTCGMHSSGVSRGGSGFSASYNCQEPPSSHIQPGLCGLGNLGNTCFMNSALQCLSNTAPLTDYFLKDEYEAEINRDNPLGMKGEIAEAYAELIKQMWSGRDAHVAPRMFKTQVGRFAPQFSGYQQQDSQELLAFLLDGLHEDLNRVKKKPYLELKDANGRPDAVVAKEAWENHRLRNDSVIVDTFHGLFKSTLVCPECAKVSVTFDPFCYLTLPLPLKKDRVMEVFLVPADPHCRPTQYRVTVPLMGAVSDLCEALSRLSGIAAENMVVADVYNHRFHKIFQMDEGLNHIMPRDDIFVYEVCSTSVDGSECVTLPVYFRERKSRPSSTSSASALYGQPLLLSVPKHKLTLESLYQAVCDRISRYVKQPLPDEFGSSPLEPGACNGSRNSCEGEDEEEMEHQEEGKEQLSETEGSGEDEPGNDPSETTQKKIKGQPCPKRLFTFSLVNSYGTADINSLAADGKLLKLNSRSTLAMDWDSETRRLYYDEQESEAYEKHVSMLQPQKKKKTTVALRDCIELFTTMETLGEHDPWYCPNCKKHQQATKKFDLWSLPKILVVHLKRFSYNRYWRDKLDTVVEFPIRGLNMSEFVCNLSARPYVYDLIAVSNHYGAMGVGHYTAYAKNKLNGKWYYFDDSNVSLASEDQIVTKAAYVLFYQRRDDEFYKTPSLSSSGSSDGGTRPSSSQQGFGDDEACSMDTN
How it was run: as §1

Measured: log2 ratio of Biotin-Ahx-Ub-VS probe labelling

Chain of USP34 (Q70CQ2 whole entry, the tested form may be a part): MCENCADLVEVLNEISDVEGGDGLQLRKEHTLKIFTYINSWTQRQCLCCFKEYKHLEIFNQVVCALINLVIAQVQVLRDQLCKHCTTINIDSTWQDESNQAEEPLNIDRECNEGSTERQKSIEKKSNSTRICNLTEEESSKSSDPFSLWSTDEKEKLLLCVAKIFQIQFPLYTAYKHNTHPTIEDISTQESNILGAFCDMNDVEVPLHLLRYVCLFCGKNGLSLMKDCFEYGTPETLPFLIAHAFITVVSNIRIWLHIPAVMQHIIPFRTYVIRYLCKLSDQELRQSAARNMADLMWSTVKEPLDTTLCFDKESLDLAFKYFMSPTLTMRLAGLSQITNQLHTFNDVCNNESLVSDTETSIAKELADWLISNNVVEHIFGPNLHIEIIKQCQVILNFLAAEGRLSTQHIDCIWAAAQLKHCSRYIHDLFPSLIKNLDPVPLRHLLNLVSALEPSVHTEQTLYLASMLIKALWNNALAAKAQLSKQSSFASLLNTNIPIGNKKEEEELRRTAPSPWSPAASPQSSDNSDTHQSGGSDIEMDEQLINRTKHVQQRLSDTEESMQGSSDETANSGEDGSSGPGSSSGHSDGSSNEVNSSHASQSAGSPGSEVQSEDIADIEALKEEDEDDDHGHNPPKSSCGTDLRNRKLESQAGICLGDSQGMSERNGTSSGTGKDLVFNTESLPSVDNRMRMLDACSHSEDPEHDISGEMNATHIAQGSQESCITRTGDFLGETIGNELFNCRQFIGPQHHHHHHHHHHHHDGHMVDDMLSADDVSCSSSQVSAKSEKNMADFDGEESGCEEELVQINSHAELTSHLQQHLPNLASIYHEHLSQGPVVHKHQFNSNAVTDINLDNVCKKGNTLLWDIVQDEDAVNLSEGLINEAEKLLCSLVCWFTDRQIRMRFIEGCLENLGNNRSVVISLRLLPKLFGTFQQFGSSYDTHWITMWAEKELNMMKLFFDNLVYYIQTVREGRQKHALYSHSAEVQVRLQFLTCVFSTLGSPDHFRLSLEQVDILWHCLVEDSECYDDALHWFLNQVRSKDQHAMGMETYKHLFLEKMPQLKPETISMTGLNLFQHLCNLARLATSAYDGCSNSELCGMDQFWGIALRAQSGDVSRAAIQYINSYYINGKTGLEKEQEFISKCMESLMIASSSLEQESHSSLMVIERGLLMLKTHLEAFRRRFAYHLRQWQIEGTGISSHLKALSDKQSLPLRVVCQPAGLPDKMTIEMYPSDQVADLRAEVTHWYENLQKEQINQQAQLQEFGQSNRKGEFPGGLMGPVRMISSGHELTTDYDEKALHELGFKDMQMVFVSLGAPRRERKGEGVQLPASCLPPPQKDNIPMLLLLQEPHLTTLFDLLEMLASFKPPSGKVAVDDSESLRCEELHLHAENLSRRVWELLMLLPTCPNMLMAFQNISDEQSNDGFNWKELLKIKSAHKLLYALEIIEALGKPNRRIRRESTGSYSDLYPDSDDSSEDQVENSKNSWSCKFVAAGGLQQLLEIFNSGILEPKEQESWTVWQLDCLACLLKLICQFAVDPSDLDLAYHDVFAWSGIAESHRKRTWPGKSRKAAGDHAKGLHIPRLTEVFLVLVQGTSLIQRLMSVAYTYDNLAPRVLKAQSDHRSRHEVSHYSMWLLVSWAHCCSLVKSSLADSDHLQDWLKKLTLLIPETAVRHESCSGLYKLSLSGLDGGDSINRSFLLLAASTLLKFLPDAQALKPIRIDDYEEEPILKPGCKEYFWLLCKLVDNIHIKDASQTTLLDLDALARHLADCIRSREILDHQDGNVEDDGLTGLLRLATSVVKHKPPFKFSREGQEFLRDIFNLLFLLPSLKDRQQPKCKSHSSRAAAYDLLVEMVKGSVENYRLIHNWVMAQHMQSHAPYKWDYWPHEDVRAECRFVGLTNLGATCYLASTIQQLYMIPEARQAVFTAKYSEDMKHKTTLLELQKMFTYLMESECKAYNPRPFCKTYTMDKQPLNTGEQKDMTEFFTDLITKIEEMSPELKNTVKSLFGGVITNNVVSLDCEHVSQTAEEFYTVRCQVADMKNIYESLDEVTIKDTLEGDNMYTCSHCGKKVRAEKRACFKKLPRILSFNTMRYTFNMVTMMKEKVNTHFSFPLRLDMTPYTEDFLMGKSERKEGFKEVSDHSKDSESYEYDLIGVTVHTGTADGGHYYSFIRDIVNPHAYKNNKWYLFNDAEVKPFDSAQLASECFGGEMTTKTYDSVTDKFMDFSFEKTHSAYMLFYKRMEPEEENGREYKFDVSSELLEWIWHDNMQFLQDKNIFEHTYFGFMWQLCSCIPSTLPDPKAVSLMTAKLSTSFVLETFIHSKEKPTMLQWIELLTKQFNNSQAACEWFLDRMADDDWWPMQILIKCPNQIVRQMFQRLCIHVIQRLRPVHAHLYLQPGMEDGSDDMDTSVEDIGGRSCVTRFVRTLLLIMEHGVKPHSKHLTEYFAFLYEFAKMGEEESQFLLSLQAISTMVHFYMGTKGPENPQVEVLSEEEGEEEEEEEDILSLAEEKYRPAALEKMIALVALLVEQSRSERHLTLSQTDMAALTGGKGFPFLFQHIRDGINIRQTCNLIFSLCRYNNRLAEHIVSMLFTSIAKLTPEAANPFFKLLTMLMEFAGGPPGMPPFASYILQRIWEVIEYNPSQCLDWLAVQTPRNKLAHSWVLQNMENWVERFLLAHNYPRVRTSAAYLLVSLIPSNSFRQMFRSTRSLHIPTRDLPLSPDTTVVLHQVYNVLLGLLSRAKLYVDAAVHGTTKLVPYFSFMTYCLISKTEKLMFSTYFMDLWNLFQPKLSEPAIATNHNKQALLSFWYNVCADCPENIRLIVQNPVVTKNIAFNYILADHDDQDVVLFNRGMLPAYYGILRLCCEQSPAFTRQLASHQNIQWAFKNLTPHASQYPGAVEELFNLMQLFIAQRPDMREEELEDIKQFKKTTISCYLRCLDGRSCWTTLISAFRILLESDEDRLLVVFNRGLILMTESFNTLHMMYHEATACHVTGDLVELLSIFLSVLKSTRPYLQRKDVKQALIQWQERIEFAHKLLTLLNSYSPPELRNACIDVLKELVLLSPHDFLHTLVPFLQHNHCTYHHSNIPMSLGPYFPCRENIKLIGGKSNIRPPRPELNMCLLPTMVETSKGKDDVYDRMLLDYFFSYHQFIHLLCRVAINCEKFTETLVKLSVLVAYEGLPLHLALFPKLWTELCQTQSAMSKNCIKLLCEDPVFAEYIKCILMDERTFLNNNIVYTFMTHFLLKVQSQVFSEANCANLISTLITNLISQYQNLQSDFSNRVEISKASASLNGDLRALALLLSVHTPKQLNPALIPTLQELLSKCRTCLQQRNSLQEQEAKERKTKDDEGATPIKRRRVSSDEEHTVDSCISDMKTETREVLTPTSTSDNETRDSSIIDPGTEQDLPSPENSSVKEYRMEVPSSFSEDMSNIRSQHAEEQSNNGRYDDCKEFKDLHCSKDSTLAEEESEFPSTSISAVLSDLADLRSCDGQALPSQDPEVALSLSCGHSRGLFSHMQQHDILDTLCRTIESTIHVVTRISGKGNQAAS

Cl.O=C(CCl)NC1(c2ncccn2)CCC1
inactive: USP34 0.0452 | USP36 0.109 | USP38 0.0726 | USP39 0.133 | USP4 0.0299
